Here are results for 6 compounds from PubChem BioAssay (Tox21).

Assay [1] can be described thus: qHTS assay to identify small molecule antagonists of the estrogen receptor alpha (ER-alpha) signaling pathway using the BG1 cell line in the presence of 0.1 nM 17-beta-estradiol - cell viability counter screen (AID 1259241). Note: nearly all actives have a fitted effect of over 40% in size. Note: potency is the fitted concentration of half-maximal effect. Summed up: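 VM7Luc4E2 cells (endogenous ER-alpha, 4×ERE-luciferase), hormone-starved 5 days in charcoal-stripped FBS, were treated with compounds plus 0.1 nM 17beta-estradiol for 22 hr at 37C; viability read in same wells as CellTiter-Fluor live-cell protease fluorescence.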
For orientation: In qHTS, concentration-response curves come from the screen itself.

Assay [2] is described as follows: qHTS assay to identify small molecule antagonists of the androgen receptor (AR) signaling pathway using the MDA cell line in the presence of 0.5 nM R1881 - cell viability counter screen (AID 1259242). Note: nearly all actives have a fitted effect of over 45% in size. Note: potency is the fitted concentration of half-maximal effect. The essentials: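 qHTS format. MDA-kb2 (MMTV-luc, AR/GR responsive) + cpd + 0.5 nM R1881 final, 16 hr 37C/0% CO2 → CellTiter-Fluor 30 min → fluorescence intensity.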

The target in assay [3] is Androgen receptor (Homo sapiens) (UniProt P10275). In words: qHTS assay to identify small molecule antagonists of the androgen receptor (AR) signaling pathway using the MDA cell line in the presence of 0.5 nM R1881 (AID 1259243). Note: nearly all actives have a fitted effect of over 50% in size. Note: potency is the fitted concentration of half-maximal effect. The essentials: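 Antagonist mode quantitative HTS in MDA-kb2 MMTV-luciferase cells, agonist R1881 at 0.5 nM final, 16 hr exposure at 37C and 0% CO2, luminescent detection.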

Assay [4] addresses Estrogen receptor (Homo sapiens) (UniProt P03372). In words: qHTS assay to identify small molecule antagonists of the estrogen receptor alpha (ER-alpha) signaling pathway using the BG1 cell line in the presence of 0.1 nM 17-beta-estradiol (AID 1259244). Note: nearly all actives have a fitted effect of over 50% in size. Note: potency is the fitted concentration of half-maximal effect. Summed up: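 Reporter is a stably transfected luciferase under four estrogen responsive elements in VM7Luc4E2 cells expressing native full-length ER-alpha; inhibition of 0.1 nM (final) 17beta-estradiol-driven signal over 22 h is read by luminescence.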

A short description of assay [5]: qHTS assay to identify small molecule HDAC inhibitors (AID 1259364).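 Note: wild-type HCT-116 cells with endogenous class I/II HDAC activity; top concentration of the series differs between compounds; nearly all actives have a fitted effect of over 45% in size.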 The essentials: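 Quantitative high-throughput format: overnight-seeded HCT-116 cells got compounds for 2 hr at 37C; HDAC-Glo I/II reagent added, 30 min RT, luminescence measured.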
Assay [6] is described as follows: qHTS assay to identify small molecule HDAC inhibitors - cell viability counter screen (AID 1259365). Note: series mostly up to about 92 µM; nearly all actives have a fitted effect of over 50% in size. The essentials:
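Wild-type HCT-116 cells were seeded at 1,500 per well, incubated overnight at 37 C, then exposed to compounds in DMSO for 2hr. Viability was read by CellTiter-Glo luminescence after 30min at room temperature.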

Assay [7] in a line: qHTS assay to identify small molecule agonists of the sonic hedgehog signaling (Shh) pathway - cell viability counter screen (AID 1259366). Note: nearly all actives have a fitted effect of over 50% in size. Note: potency is the fitted concentration of half-maximal effect. The essentials: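 NIH/3T3-derived 3T3 Gli1-Luc cells (stable Gli1-responsive firefly luciferase reporter) were seeded, rested 4 hr at 37 C/5% CO2, then exposed to compounds in DMSO for 24 hr; viability was read by CellTiter-Fluor fluorescence in the same wells.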

Assay [8] in a line: qHTS assay to identify small molecule antagonists of the sonic hedgehog signaling (Shh) pathway - cell viability counter screen (AID 1259367). Note: nearly all actives have a fitted effect of over 55% in size. Note: potency is the fitted concentration of half-maximal effect. Summed up: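 Viability was read by CellTiter-Fluor fluorescence in the same wells, reagent added 23 hr into compound treatment and incubated 1 hr at 37C. The 3T3 Gli1-Luc reporter cells (2,000/well) received conditioned medium after compound and ran 24 hr.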

Assay [9] is described as follows: qHTS assay to identify small molecule agonists of the sonic hedgehog signaling (Shh) pathway (AID 1259368; calls by dose curve; note: series mostly up to about 92 µM; nearly all actives have a fitted effect of over 15% in size). Summed up: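 Quantitative high-throughput format using a Gli1-driven firefly luciferase reporter line derived from NIH/3T3 cells. After a 24 hr compound treatment at 37 C and 5% CO2, luminescence reported Gli1 response element activity.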
Assay [10] in a line: qHTS assay to identify small molecule antagonists of the sonic hedgehog signaling (Shh) pathway (AID 1259369; calls by dose curve; note: nearly all actives have a fitted effect of over 45% in size; note: potency is the fitted concentration of half-maximal effect). Summed up: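 Stable Gli1-Luc reporter NIH/3T3 clone; quantitative HTS in stimulated mode with conditioned medium. Luminescence measured after 24hr compound treatment at 37 C.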
For assay [11], the target named is Estrogen receptor beta (Homo sapiens) (UniProt Q92731). In words: qHTS assay to identify small molecule agonists of the estrogen receptor beta (ER-beta) signaling pathway (AID 1259377; active = well fitted activation curve with a large enough effect in the signal ratio in the repeat runs, not every such curve was filed as active; the % refers to the signal ratio). The essentials:
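ER-beta-UAS-bla HEK293T (GripTite) cells carrying a UAS-driven beta-lactamase reporter, in medium with 2% charcoal-stripped FBS, were exposed to compounds for 16 hr at 37C; LiveBLAzer B/G FRET substrate was then added and fluorescence read after 2 hours at room temperature.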

For assay [12] the target is unchanged. Description: qHTS assay to identify small molecule antagonists of the estrogen receptor beta (ER-beta) signaling pathway (AID 1259378; active = well fitted inhibition curve with a large enough effect in the signal ratio in the repeat runs, not every such curve was filed as active; the % refers to the signal ratio). Summed up: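 Antagonist mode: compounds added to beta-lactamase reporter HEK293T ER-beta-UAS cells stimulated with E2 (1nM final), 16 hr at 37C. LiveBLAzer B/G FRET substrate, 2 hours room temperature, fluorescence read-out.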

Assay [13] is described as follows: qHTS assay to identify small molecule agonists of the androgen receptor (AR) signaling pathway in the presence of an antagonist - cell viability counter screen (AID 1259379).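 For activity change, negative = cytotoxicity: MDA-kb2 human breast cancer cells carrying an MMTV luciferase reporter; series mostly up to about 92 µM.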 Note: nearly all actives have a fitted effect of over 25% in size. Note: potency is the fitted concentration of half-maximal effect. The essentials:
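Nilutamide-containing (3.0uM final) MDA-kb2 cultures, 3,000 cells/well, were treated with compounds across 15 concentrations. After 16 hr at 37C with no CO2, cell viability was determined by CellTiter-Fluor fluorescence in the luciferase assay wells.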

Assay [14] can be described thus: qHTS assay to identify small molecule agonists of the estrogen receptor beta (ER-beta) signaling pathway - cell viability counter screen (AID 1259380). Note: nearly all actives have a fitted effect of over 30% in size. Note: potency is the fitted concentration of half-maximal effect. The essentials:
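Steps: plate ER-beta-UAS-bla HEK293T cells, rest 6 hr; add compounds in DMSO; incubate 16 hr at 37C, 5% CO2; add FRET substrate 2 hr; add CellTiter-Glo, wait 30 min at room temperature; read luminescence.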

The nature of assay [15]: qHTS assay to identify small molecule antagonists of the estrogen receptor beta (ER-beta) signaling pathway - cell viability counter screen (AID 1259382). For activity change, negative = cytotoxicity: series mostly up to about 92 µM. Note: nearly all actives have a fitted effect of over 55% in size. Note: potency is the fitted concentration of half-maximal effect. The essentials: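 Viability is scored by CellTiter-Glo luminescence (30 min, room temperature) in ER-beta-UAS-bla HEK293T wells already read for reporter fluorescence. Compound exposure lasts 16 hr at 37C alongside 1nM 17-beta-estradiol in charcoal-stripped serum medium.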

The target of assay [16] is Estrogen receptor (Homo sapiens) (UniProt P03372). Description: qHTS assay to identify small molecule agonists of the estrogen receptor alpha (ER-alpha) signaling pathway in the presence of an antagonist (AID 1259383; calls by dose curve; note: top concentration of the series differs between compounds; nearly all actives have a fitted effect of over 15% in size). Summed up:
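Readout was ERE-driven luciferase luminescence in VM7Luc4E2 cells, which express full-length ER-alpha endogenously. Compounds were tested at 15 concentrations for 22hr alongside 10.0nM ICI-182,780 (final concentration).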

Assay [17] is described as follows: qHTS assay to identify small molecule agonists or antagonists of the thyroid stimulating hormone receptor (TSHR) signaling pathway - wild type cell line counter screen (AID 1259384; calls by dose curve). The essentials: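 Counter screen in untransfected Hek293: compounds (15-point titration, triplicate) plus phosphodiesterase inhibitor Ro20-1724 added after 18 h plating; 30 min RT. Intracellular cAMP via competitive d2/cryptate immunoassay, 1 h incubation.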

The target of assay [18] is Thyrotropin receptor (Homo sapiens) (UniProt P16473). Description: qHTS assay to identify small molecule antagonists of the thyroid stimulating hormone receptor (TSHR) signaling pathway (AID 1259385; calls by dose curve; note: nearly all actives have a fitted effect of over 20% in size). Summed up: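 Antagonist mode: compound-treated TSHR-expressing HEK293 cells were stimulated with 1.5 ng/mL TSH (final) in presence of Ro20-1724 for 30 min at RT. HTRF cAMP detection after 1 h; each compound tested at 15 concentrations, triplicate.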

A short description of assay [19]: qHTS assay to identify small molecule agonists of the estrogen receptor alpha (ER-alpha) signaling pathway in the presence of an antagonist - cell viability counter screen (AID 1259386). For activity change, negative = cytotoxicity: series mostly up to about 92 µM.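 Note: cells exposed to compounds for 22 h at 37 °C before the viability read; nearly all actives have a fitted effect of over 30% in size.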 Note: potency is the fitted concentration of half-maximal effect. The essentials: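 In this counter screen, compound effects on VM7Luc4E2 viability were tested in the presence of the antagonist ICI-182,780 at 10.0nM final. Compounds were dosed at 15 concentrations, exposure lasted 22hr, and the CellTiter-Fluor signal was read.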

For assay [20], the target named is Androgen receptor (Homo sapiens) (UniProt P10275). Description: qHTS assay to identify small molecule agonists of the androgen receptor (AR) signaling pathway in the presence of an antagonist (AID 1259381; calls by dose curve; note: nearly all actives have a fitted effect of over 15% in size). The essentials: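 Reporter-gene luminescence from MDA-kb2 cells exposed 16hr at 37C (0% CO2) to 15-point compound titrations with 3.0uM final nilutamide as AR antagonist.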

“And” between values parts separate entries of the source, which are not always exact repeats. Identical values can stand only once. Inconclusive results are not listed. More than one record can exist for a structure, and the calls need not agree. The source made the active and inactive calls. Unless noted, calls come from the whole dose curve; as a rule, active = well fitted curve in the direction sought with a large enough effect in the repeat runs; inconclusive = weak or mixed curves; inactive = no such curve, though single readings can be large; an effect the other way counts as inactive or inconclusive.
% is set by controls: 0 for no effect and ±100 for the full control effect.

Sequence of Estrogen receptor beta (Homo sapiens) (Q92731 whole entry, looked up): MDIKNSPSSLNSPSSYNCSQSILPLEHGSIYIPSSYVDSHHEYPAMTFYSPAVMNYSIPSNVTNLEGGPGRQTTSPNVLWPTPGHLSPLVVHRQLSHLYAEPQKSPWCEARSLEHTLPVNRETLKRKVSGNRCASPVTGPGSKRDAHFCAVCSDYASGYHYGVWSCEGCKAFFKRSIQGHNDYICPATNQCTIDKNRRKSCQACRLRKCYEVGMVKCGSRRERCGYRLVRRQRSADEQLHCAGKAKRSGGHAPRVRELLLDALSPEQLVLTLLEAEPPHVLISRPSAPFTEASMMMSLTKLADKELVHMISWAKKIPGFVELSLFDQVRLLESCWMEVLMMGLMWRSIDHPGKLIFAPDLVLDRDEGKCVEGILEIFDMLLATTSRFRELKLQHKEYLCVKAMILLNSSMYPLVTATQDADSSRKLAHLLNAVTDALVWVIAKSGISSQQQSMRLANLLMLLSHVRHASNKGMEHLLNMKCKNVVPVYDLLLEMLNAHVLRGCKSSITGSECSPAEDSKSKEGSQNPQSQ
Sequence of Androgen receptor (Homo sapiens) (P10275 whole entry, looked up): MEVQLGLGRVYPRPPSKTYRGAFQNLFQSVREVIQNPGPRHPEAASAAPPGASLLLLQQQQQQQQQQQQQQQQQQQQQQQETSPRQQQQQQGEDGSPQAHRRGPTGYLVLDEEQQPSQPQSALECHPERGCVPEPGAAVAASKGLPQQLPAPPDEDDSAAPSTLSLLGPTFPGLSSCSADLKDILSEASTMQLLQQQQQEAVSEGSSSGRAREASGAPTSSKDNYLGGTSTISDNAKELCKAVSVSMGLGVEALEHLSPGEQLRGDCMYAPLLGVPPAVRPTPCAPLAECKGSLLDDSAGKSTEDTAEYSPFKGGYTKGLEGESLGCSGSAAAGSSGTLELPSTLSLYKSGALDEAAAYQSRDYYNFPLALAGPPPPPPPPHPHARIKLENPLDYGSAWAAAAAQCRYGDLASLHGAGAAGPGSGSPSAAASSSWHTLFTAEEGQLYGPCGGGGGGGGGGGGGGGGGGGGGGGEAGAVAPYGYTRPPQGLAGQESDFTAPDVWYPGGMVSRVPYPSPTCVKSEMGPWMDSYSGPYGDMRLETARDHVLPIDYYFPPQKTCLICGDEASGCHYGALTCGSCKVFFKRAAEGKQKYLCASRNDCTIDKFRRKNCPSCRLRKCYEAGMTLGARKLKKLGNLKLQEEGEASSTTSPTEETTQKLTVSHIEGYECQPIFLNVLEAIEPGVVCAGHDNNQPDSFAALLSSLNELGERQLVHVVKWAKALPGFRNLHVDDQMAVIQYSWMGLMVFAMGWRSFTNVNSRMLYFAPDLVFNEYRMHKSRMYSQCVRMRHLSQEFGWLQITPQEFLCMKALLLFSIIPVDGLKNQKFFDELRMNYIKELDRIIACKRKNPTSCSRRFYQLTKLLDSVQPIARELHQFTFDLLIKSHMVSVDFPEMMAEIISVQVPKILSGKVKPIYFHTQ
Sequence of Thyrotropin receptor (Homo sapiens) (P16473 whole entry, looked up): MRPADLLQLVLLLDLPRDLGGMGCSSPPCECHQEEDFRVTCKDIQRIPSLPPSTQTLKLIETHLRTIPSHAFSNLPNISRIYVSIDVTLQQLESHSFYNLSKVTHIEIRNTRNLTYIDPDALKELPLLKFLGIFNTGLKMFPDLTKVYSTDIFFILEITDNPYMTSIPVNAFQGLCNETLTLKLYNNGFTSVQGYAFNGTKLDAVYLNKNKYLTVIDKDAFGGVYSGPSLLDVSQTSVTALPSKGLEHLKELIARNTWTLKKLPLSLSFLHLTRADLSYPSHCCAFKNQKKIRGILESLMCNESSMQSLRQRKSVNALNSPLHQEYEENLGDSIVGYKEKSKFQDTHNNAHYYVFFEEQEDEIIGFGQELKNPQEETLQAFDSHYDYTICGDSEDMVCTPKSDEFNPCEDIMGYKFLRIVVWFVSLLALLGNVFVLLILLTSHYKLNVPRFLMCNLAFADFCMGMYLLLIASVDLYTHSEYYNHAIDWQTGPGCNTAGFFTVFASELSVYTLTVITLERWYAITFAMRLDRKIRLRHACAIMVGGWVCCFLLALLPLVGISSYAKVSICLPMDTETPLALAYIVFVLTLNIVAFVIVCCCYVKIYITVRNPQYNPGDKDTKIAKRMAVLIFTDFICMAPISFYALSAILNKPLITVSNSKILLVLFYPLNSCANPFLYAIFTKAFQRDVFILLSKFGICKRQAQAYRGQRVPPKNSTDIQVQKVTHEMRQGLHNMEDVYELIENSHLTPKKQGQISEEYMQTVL
Sequence of Estrogen receptor (Homo sapiens) (P03372 whole entry, looked up): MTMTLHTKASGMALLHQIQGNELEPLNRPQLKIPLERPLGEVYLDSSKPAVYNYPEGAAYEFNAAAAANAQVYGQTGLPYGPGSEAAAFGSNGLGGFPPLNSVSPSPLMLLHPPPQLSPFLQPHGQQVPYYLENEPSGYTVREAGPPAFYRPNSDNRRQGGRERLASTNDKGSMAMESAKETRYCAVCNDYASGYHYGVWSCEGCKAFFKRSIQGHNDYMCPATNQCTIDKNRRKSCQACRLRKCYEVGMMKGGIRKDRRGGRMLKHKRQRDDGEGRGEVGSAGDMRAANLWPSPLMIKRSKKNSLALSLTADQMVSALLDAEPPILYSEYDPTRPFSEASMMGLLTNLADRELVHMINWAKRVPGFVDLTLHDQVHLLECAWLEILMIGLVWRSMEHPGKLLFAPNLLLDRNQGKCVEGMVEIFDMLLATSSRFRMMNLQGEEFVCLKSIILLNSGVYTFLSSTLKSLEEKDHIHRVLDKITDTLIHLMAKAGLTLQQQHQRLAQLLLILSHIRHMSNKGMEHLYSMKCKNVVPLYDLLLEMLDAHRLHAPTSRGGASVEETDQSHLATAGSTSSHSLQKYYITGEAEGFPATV

Consider `CCOC(=O)Cc1ccccc1`, for which the Potency result in assay [1], in assay [2], in assay [3], in assay [4], in [5] and in [6] was “inactive” each time. The Potency result in assay [7], in assay [8], in assay [9], in [10], in [11] and in assay [12] was “inactive” in each case. The Potency result in assay [13], in assay [14], in assay [15], in assay [16], in assay [17] and in assay [18] was “inactive” in each case. For the same compound, the Potency result in assay [19] was “inactive”.

With `CC(C)=CC1C(C(=O)OC(C#N)c2cccc(Oc3ccccc3)c2)C1(C)C` (centres undefined), the Potency result in assay [1], in [2], in assay [3], in assay [5], in assay [6] and in [7] was “inactive” each time. Besides, the Potency entry in assay [8], in assay [9], in [10], in [11], in [12] and in [13] was “inactive” in each case. Also, the Potency entry in assay [14], in assay [15], in assay [17], in assay [18] and in assay [19] was “inactive” each time.

Regarding `BrCCCBr`, the Potency entry in assay [1], in [2], in assay [3], in assay [5], in [6] and in assay [7] was “inactive” each time. For the same compound, the Potency result in assay [8], in assay [13], in assay [14], in assay [15], in [17] and in assay [18] was “inactive” throughout. Moreover, in assay [19], the Potency result was “inactive”.

In the case of `Cc1ccc(C)c2ccccc12`, the Potency result in assay [1], in assay [2], in assay [3], in assay [5], in assay [6] and in assay [7] was “inactive” in each case. Besides, the Potency result in assay [8], in [10], in [12], in assay [13], in [14] and in assay [20] was “inactive” throughout. Besides, the Potency entry in assay [15] and in assay [19] was “inactive” throughout.

Take `CCC[CH2][Sn]([CH2]CCC)([CH2]CCC)[O][Sn]([CH2]CCC)([CH2]CCC)[CH2]CCC`: the activity change, negative = cytotoxicity in [1] was -23.5% [at 8.39 µM] (inactive). Besides, the Potency was 533 nM (active) in [2]; 189 nM (active) in [3]; 377 nM (active) in assay [4]; 212 nM (active) in assay [7]; 377 nM (active) in [8]; 212 nM (active) in assay [10]. Moreover, the Potency in assay [13] was 475 nM (active); in assay [14], 1.06 µM (active); in [15], 1.19 µM (active); in [19] it was 475 nM (active). The activity change, negative = inhibition in [5] was 2.24% [at 8.39 µM] (inactive); in [18] it was 0.334% [at 8.39 µM] (inactive). The figures for the activation in assay [11] and in assay [16] were -9.06% [at 8.39 µM] (inactive) and -15.3% [at 8.39 µM] (inactive), respectively. Further, in [17], the cAMP activity change is 1.6% [at 8.39 µM, stronger effect = higher value] (inactive).

On to `CN(C)C(=S)SSC(=S)N(C)C`, for which the Potency was 676 nM (active) and 6.86 µM (active) and 266 nM (active) in [1]; 214 nM (active) and 217 nM (active) in assay [2]; 107 nM (active) and 172 nM (active) and 188 nM (active) in [3]; 191 nM (active) and 273 nM (active) and 237 nM (active) in [4]; 427 nM (active) and 545 nM (active) and 422 nM (active) in assay [7]; 191 nM (active) and 611 nM (active) and 1.19 µM (active) in assay [8]. Moreover, the Potency in [10] is 47.9 nM (active) and 306 nM (active) and 531 nM (active); in [13], 60.3 µM (active) and 68.6 µM (active) and inactive; in assay [14], 135 nM (active) and 1.72 µM (active) and 119 nM (active); in assay [15], 479 nM (active) and 273 nM (active) and 237 nM (active); in [19], 30.2 µM (active) and 30.6 µM (active). Also, the Potency entry in [5], in assay [6], in [9] and in assay [16] was “inactive” in each case.
